Reference: ChEMBL document CHEMBL1961873, “Compounds: GSK PKIS; Assays: Nanosyn kinase panel” (2012)
Several values for one entry are separate records, joined by “and”; a condition that tells them apart may be missing. Equal values may be shown once.

How the values were obtained:
[1] = target: Dual specificity protein kinase CLK3 (Homo sapiens) (UniProt P49761); details: at 1 µM;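 further: each value is the mean inhibition of CLK3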
[2] = target: Dual specificity tyrosine-phosphorylation-regulated kinase 1A (Homo sapiens) (UniProt Q13627); details: at 0.1 µM
[3] = target: Dual specificity tyrosine-phosphorylation-regulated kinase 1A (Homo sapiens) (UniProt Q13627); details: at 1 µM
[4] = target: Dual specificity tyrosine-phosphorylation-regulated kinase 1B (Homo sapiens) (UniProt Q9Y463); details: at 0.1 µM
[5] = target: Dual specificity tyrosine-phosphorylation-regulated kinase 1B (Homo sapiens) (UniProt Q9Y463); details: at 1 µM
[6] = target: T1, Dual specificity tyrosine-phosphorylation-regulated kinase 2 (Homo sapiens) (UniProt Q92630); details: at 0.1 µM
T1 sequence (whole entry): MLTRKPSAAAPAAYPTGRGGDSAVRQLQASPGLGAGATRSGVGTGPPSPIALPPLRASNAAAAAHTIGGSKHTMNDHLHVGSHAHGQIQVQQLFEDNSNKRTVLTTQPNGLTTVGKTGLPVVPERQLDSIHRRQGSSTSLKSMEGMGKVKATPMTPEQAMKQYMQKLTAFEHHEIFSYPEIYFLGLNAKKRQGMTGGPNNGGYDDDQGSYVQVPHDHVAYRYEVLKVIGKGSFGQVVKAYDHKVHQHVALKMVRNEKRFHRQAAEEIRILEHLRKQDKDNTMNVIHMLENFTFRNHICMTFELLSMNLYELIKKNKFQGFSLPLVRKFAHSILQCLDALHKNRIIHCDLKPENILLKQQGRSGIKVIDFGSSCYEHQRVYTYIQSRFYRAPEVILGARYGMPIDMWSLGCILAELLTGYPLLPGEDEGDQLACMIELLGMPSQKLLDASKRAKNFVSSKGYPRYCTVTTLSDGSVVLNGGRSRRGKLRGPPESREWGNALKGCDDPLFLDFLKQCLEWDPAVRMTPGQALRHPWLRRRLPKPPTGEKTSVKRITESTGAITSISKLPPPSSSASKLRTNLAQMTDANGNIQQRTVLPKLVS

[7] = target: T1, Dual specificity tyrosine-phosphorylation-regulated kinase 2 (Homo sapiens); details: at 1 µM
[8] = target: Glycogen synthase kinase-3 alpha (Homo sapiens) (UniProt P49840); details: at 0.1 µM
[9] = target: Glycogen synthase kinase-3 alpha (Homo sapiens) (UniProt P49840); details: at 1 µM
[10] = target: Glycogen synthase kinase-3 beta (Homo sapiens) (UniProt P49841); details: at 0.1 µM;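 further: values are mean percent inhibition of GSK3B activity, from the GSK Published Kinase Inhibitor Set (PKIS) screening dataset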
Chain of Glycogen synthase kinase-3 beta (Homo sapiens) (P49841 whole entry, looked up): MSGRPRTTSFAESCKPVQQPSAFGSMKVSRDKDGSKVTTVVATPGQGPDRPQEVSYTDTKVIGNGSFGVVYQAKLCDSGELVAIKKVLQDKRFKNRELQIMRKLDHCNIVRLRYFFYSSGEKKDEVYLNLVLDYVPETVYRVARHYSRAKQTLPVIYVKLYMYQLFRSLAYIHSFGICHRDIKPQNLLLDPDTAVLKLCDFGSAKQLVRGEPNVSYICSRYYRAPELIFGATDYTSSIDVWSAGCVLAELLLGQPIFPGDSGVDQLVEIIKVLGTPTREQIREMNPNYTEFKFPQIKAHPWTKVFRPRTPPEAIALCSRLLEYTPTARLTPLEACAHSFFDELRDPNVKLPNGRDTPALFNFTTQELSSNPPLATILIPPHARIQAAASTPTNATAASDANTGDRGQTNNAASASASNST

Chain of Dual specificity protein kinase CLK3 (Homo sapiens) (P49761 whole entry, looked up): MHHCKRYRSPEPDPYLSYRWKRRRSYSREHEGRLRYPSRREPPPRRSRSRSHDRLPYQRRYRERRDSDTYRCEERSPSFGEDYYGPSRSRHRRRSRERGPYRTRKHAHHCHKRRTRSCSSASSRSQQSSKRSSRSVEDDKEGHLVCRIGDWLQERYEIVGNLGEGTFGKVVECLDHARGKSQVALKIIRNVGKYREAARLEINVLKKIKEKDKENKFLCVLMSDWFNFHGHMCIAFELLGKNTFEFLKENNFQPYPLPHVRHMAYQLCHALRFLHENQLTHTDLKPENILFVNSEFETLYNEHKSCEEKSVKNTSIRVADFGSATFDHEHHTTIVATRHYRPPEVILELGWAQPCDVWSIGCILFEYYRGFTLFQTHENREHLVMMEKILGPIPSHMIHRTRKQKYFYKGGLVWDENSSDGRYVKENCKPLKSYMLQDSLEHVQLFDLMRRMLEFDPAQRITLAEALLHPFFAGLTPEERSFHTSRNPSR
Chain of Dual specificity tyrosine-phosphorylation-regulated kinase 1B (Homo sapiens) (Q9Y463 whole entry, looked up): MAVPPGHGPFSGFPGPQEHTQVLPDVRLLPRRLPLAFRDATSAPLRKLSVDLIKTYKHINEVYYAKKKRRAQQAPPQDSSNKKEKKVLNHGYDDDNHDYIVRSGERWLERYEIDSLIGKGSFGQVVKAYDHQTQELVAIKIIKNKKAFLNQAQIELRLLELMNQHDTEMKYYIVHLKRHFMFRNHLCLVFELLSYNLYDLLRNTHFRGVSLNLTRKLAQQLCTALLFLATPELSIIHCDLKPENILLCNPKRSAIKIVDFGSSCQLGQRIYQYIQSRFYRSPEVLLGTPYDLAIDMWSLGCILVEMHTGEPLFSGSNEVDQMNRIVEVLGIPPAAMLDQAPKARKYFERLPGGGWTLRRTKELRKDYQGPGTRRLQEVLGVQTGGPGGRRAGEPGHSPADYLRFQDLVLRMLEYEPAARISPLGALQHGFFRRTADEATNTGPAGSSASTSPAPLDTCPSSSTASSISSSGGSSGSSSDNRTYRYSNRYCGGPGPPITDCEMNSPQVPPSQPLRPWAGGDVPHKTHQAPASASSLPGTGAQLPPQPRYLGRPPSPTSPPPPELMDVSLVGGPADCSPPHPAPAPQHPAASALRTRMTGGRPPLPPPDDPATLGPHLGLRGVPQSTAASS
Chain of Glycogen synthase kinase-3 alpha (Homo sapiens) (P49840 2-483 limits assumed): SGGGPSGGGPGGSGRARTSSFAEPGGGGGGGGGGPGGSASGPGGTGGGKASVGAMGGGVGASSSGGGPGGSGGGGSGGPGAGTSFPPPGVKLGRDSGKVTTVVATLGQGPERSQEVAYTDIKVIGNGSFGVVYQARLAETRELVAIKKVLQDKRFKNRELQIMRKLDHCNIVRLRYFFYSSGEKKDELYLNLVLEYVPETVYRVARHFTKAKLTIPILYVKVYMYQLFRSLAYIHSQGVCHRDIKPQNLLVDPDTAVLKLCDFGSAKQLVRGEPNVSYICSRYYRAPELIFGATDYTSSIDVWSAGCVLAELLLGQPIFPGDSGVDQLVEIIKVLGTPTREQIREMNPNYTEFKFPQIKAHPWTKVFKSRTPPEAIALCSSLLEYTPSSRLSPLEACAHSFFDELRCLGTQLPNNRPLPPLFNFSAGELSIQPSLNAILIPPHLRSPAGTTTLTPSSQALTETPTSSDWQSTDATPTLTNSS

Compound	inhibition [1]	inhibition [2]	inhibition [3]	inhibition [4]	inhibition [5]	inhibition [6]	inhibition [7]	inhibition [8]	inhibition [9]	inhibition [10]
Cc1ccc(-c2cc3c(NC(=O)C4CC4)ncnc3o2)cc1	7.45%	4.14%	12.6%	1.1%	4.52%	2.48%	8.21%	12.4%	48.7%	7.9%
OCCCNc1nccc(-c2c(-c3ccc(F)cc3)nn3cc(C(F)(F)F)ccc23)n1	0.7%	1.47%	6.36%	1.89%	3.86%	2.33%	3.97%	7.04%	18.2%	8.01%
COc1cc(N2CCN(C(C)C)CC2)ccc1Nc1nc(Nc2cccc3ncccc23)c2cc[nH]c2n1	1.89%	0.19%	5.87%	1.41%	7.46%	-1.54%	-1.74%	0.06%	3.49%	0.31%
Cc1cc(O)cc(C)c1/C=C/c1cncc(C(N)=O)c1	3.45%	2.36%	6.61%	0.87%	2.81%	1.62%	3.99%	1.54%	4.08%	1.76%
NS(=O)(=O)c1cccc(N/C=C2\C(=O)Nc3ccccc32)c1	3.43%	4.67%	7.61%	1.69%	4.25%	3.56%	9.5%	4.32%	20%	3.36%
CNC(=O)c1sc(-n2cnc3cc(OC)c(OC)cc32)cc1OCc1ccccc1C(F)(F)F	-0.08%	1.4%	2.18%	-0.95%	0.23%	2.15%	1.34%	2.13%	5.93%	1.12%
COc1cc(N2CCN(C(C)C)CC2)ccc1Nc1nc(Nc2cccc(F)c2C(=O)O)c2cc[nH]c2n1	7.82%	5.55%	23%	5.54%	32.6%	2.88%	4.2%	5%	6.33%	3.95%
c1ccc(-c2n[nH]cc2-c2ccnc(-c3ccc(OCCn4ccnc4)cc3)c2)nc1	0.82%	3.79%	5.07%	0.31%	0.62%	-0.06%	0.1%	1.15%	3.28%	1.16%
COc1ccc(-c2nn3ncccc3c2-c2ccnc(Nc3ccc(F)c(F)c3)n2)cc1	3.23%	2.77%	4.84%	-0.82%	1.01%	2.83%	3.6%	3.2%	4.32%	3.16%
CCCNc1cccc(-n2ncc3c(N/N=C/c4ccncc4)ncnc32)c1	9.87%	1.44%	20.6%	0.57%	9.45%	2.85%	14.2%	31.9%	71.8%	24%
COc1cccc(-n2ncc3c(N/N=C/c4ccc(C(=O)NCCN(C)C)cc4)ncnc32)c1	31.7%	38.1%	71.6%	17.8%	57.1%	20.9%	66.3%	71.9%	82.7%	66.3%
O=C1Nc2ccccc2/C1=C1\CCc2cc(O)ccc21	3.11%	7.28%	34%	2.1%	17.7%	5.9%	24.7%	3.11%	10.5%	1.77%
CN1CCC(n2cnc(-c3ccc(F)cc3)c2-c2ccnc(NCCO)n2)CC1	3.15%	3.36%	3.78%	-0.1%	1.43%	2.57%	3.9%	3.17%	5.09%	3.17%
COc1ccc2ncn(-c3cc(O[C@H](C)c4ccccc4C(F)(F)F)c(C(N)=O)s3)c2c1	0.85%	0.11%	2.44%	0.37%	1.63%	-0.29%	1.33%	-0.19%	4.58%	-0.14%
CS(=O)(=O)CCNCc1ccc(-c2ccc3ncnc(Nc4ccc(OCc5ccccc5)cc4)c3c2)o1	0.48%	1.93%	4.22%	-0.07%	1.88%	5.3%	2.62%	2.32%	3.44%	1.65%
O=C(O[C@H]1CN[C@H](C#Cc2cc3ncnc(Nc4ccc(OCc5cccc(F)c5)c(Cl)c4)c3s2)C1)N1CCOCC1	2.04%	2.71%	6.81%	-1.11%	-0.95%	3.84%	3.68%	3.45%	4.35%	2.75%
CS(=O)(=O)Nc1ccc(-c2cc(-c3ccccc3)cc(C(N)=O)c2N)cc1	-0.57%	0.57%	4.13%	0.32%	1.12%	0.61%	2.18%	1.48%	3.56%	0.94%
COc1cc(Nc2ncc(-c3ccccc3)o2)cc(OC)c1	1.09%	3.59%	6.1%	-8.51%	0.86%	2.09%	1.69%	3.75%	14.6%	2.47%
CS(=O)(=O)CCNCc1ccc(-c2ccc3ncnc(Nc4ccc(OCc5cccc(C(F)(F)F)c5)cc4)c3c2)o1	1.18%	2.76%	5.29%	-0.58%	1.03%	3.45%	6.22%	2.81%	1.39%	1.65%
Nc1ncnc2occ(-c3ccc(NC(=O)Nc4cc(C(F)(F)F)ccc4F)cc3)c12	2.26% and 0.21%	1.15% and 1.58%	4.22% and 0.86%	1.3% and 0.83%	2.57% and 1.79%	2.49% and -1.01%	3.45% and -1.47%	7.6% and 1.13%	17.5% and 6.32%	7.23% and 1.21%
COC(=O)Nc1nc2cc(Oc3ccc(NC(=O)Nc4ccccc4)cc3)ccc2[nH]1	2%	0.64%	2.92%	-0.93%	1.92%	0.59%	0.89%	4.23%	8.26%	3.5%
Fc1ccc(Nc2nccc(-c3c(-c4ccc(C(F)(F)F)cc4)nn4ncccc34)n2)cc1F	4.71%	2.73%	5.39%	1.21%	2.44%	2.31%	3.44%	2.05%	4.32%	1.37%
CN(c1ccc(NC(=O)NCCN2CCOCC2)cc1)c1ccnc(Nc2ccc(CS(C)(=O)=O)cc2)n1	1.43%	1.69%	3.45%	-0.71%	2.44%	1.44%	3.05%	4.05%	8.02%	4.49%
